Source: PubChem
Rin1 Abl inh – human Rin1-Abl interaction inhibition. 360,000 tested, 0.4% active. AID 588664. inhibition, % at 7.35 µM. TR-FRET Rin1/Abl binding, biochemical; in the data active means inhibition above about 5%, passing the limit was not always enough
Target sequence (P00519 whole entry, looked up): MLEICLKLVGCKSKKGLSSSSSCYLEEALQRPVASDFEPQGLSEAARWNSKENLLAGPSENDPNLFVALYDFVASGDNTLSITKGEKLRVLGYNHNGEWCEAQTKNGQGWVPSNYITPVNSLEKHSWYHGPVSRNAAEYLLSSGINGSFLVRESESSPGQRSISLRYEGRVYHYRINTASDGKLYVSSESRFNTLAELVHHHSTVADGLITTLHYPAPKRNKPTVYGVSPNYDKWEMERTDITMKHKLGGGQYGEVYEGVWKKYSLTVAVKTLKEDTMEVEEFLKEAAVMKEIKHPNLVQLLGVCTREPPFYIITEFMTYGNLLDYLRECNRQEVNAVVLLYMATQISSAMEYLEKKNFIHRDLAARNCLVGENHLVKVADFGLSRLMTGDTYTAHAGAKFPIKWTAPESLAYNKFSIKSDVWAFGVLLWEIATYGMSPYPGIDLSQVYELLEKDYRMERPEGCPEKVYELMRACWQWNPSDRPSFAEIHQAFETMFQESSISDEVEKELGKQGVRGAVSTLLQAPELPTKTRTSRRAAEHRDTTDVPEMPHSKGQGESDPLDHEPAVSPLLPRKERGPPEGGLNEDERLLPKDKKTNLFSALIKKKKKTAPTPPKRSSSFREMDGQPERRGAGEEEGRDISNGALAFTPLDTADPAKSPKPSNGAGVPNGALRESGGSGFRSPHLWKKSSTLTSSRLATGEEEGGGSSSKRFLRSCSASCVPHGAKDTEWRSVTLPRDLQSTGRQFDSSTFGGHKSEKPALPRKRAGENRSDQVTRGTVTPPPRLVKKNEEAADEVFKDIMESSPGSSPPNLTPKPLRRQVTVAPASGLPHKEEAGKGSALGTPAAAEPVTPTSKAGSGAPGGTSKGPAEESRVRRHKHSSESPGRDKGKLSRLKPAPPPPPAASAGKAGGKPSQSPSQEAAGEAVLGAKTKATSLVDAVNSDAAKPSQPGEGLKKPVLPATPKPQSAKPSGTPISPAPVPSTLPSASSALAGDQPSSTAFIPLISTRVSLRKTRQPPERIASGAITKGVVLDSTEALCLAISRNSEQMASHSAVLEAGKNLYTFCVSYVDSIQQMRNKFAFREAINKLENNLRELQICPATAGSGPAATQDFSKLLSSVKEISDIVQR
Target sequence (Q13671 whole entry, looked up): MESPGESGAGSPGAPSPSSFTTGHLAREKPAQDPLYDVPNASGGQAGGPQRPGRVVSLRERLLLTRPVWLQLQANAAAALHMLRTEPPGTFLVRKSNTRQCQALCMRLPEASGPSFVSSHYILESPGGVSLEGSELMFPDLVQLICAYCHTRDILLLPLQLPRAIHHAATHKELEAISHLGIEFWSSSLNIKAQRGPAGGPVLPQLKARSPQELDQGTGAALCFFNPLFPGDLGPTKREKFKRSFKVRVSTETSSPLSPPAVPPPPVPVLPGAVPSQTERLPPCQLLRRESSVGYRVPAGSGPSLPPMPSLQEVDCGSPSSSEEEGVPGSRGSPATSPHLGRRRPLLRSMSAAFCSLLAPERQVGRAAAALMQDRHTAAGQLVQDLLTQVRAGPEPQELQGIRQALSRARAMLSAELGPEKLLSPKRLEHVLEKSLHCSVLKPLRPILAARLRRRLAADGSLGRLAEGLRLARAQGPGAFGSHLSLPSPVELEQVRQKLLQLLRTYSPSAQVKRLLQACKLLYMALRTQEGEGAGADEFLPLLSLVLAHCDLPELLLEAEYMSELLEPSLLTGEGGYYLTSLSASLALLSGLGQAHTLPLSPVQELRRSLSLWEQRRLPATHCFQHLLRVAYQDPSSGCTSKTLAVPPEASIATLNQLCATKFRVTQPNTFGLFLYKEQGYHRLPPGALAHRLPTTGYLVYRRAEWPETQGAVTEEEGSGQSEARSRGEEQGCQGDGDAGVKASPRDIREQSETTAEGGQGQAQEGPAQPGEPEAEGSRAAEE
PfM18AAP inh-1 – blocks P. falciparum M18 aspartyl aminopeptidase; 290,000 tested, 1.2% active; AID 1822; inhibition, % at 7.35 µM; recombinant PfM18AAP, H-Glu-NHMec fluorogenic cleavage;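 active means inhibition above the campaign mean inhibition over all tested compounds plus 3 SD, cut at about 28% in these data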;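 further: 0% = plate median of test compound wells and 100% = 2 mM ZnCl2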
CTSL1 counter-1 – counter-screen for PFM18AAP inhibitors: inhibitors of F. hepatica cathepsin L1; recombinant F. hepatica cathepsin L1, Z-Leu-Arg-MCA fluorescence; 300,000 tested, 0.49% active; inhibition, % at 5.96 µM;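 active means inhibition above the mean of all tested compounds plus 3 SD, set per screening campaign, cut at about 17% in these data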;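 further: 0% = plate median of test compound wells and 100% = 1 µM Z-Phe-Ala-diazomethylketone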
Calb FLC – affects C. albicans growth with fluconazole; C. albicans CaCi-2 (fluconazole-resistant clinical isolate) + fluconazole, Alamar Blue growth, 48 h; growth inhibition, % (test concentration not listed); 300,000 tested, 0.57% active; AID 1979;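 active means growth inhibition above about 58% in most replicates, limit read from the data, passing the limit was not always enough; inconclusive means exactly half the replicates above a set limit; inactive means most replicates below a set limit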;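 further: all wells also contain fluconazole at 8 µg/ml as a sub-toxic cotreatment; 0% = median of DMSO wells and 100% = median of geldanamycin control wells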
PfM18AAP inh-2 – PfM18AAP inhibition, confirmation | 2,400 tested, 28% active | shares compounds with PfM18AAP inh-1 | inhibition, % at 7.35 µM | recombinant PfM18AAP, H-Glu-NHMec fluorogenic cleavage;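 active means mean inhibition over replicate wells above the hit cutoff set for the earlier primary screen, cut at about 29% in these data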;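 further: 0% = median of test compound wells and 100% = 2 mM ZnCl2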
CTSL1 counter-2 – Cathepsin L (human) inhibition, confirmation; purified cathepsin L1, Z-Leu-Arg-MCA fluorescence; 2,400 tested, under 10 active; AID 2178; inhibition, % at 5.96 µM; shares compounds with PfM18AAP inh-1;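 active means average inhibition across replicates above the hit cutoff set in the earlier primary screen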;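 further: 0% = median of test compound wells and 100% = Z-Phe-Ala-diazomethylketone 1 µM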
* = called active by the depositor; ? = inconclusive; · = no result given. Most compounds without a hit are left out; they make up all but 2.1% or so of the library.

SMILES	Rin1 Abl inh	PfM18AAP inh-1	CTSL1 counter-1	Calb FLC	PfM18AAP inh-2	CTSL1 counter-2
N#CCC(=O)N/N=C/c1ccc(OCC(=O)Nc2ccc(F)cc2)cc1	0	42*	-1	-11	-45	4
O=c1c2cn[nH]c2[nH]c(=S)n1-c1cccc2ccccc12	-26	51*	2	4	4	2
O=C(NCC1CCCO1)C(=O)N/N=C/c1c(F)cccc1Cl (centres undefined)	1	2	-1	-7	·	·
NC(=O)c1ccc(-n2nnnc2SCC(=O)c2ccc(O)c(O)c2)cc1	2	51*	-3	4	29*	-1
NNc1nccc(Nc2ccccc2C(=O)O)n1	2	43*	-1	10	26	3
O=C(NNC(=O)c1cccs1)c1ccc(Br)cc1	3	-7	1	-2	·	·
COc1cccc(/C=C2\SC(=S)N(NS(=O)(=O)c3ccc(C)cc3)C2=O)c1OC	-3	3	-1	21	·	·
O=C(CN(C(=O)CNC(=O)c1cccs1)c1ccc(F)cc1)NC1CCCCC1	3	1	1	9	·	·
Cc1ccccc1C(=O)NC1CCN(CC(=O)Nc2ccc(Br)cc2)CC1	0	0	5	-1	·	·
CN1C(=O)N(c2ccccc2)C(Nc2nncs2)C1(C)C (centres undefined)	5	-2	-2	-1	·	·
Cc1c(C)n(CCc2ccccc2)c2ncnc(NN)c12	2	44*	-3	-5	4	2
O=C(CSc1nc2cc(S(=O)(=O)N3CCOCC3)ccc2o1)Nc1c(F)cccc1F	2	32*	0	-20	3	-1
Cc1ccc(NC(=S)NNc2ccc([N+](=O)[O-])cc2S(=O)(=O)Nc2ccccc2C(=O)O)cc1C	3	59*	4	?	-7	-5
CC1CCC(CN2CCN=C2Nc2ccccc2)CC1 (centres undefined)	2	-1	-2	-10	·	·
N#Cc1c(N)sc2c1CCN(CCc1ccccc1)C2	-4	2	2	-7	·	·
COc1ccc(-n2c(=S)[nH]c3[nH]ncc3c2=O)cc1	1	46*	1	-1	-12	-3
CCOC(=O)c1sc(NC(=O)CSc2ncn[nH]2)c(C#N)c1C	-4	40*	1	3	9	-6
O=C(NC(=S)NNS(=O)(=O)c1ccccc1)c1ccc([N+](=O)[O-])cc1	0	50*	-1	4	-9	4
FC(F)(F)c1ccccc1NC(=S)N1CCCCCC1	4	-9	·	-35	·	·
CC(C)NC(=S)N/N=C/c1ccc(N2CCOCC2)cc1	-2	-5	0	-27	·	·
Cc1[nH]c(=S)c(C#N)c(-c2ccco2)c1C(=O)N(C)C	4	51*	2	-3	29*	1
Cc1cc(SCC(=O)N/N=C/c2ccc(O)c(O)c2)c(C)cc1Br	2	54*	0	-2	36*	-3
Cc1ccc(-n2cc[nH]c2=S)c(C)c1	-5	22	2	22	·	·
CN(CC(=O)Nc1ccc(N2CCOCC2)cc1)C(=O)C1CCCC1	1	-1	1	-14	·	·
O=C(Cn1cnc2c(OCc3ccccc3)ncnc21)NCCCN1CCCC1=O	-1	·	·	·	·	·
SMILES	Rin1 Abl inh	PfM18AAP inh-1	CTSL1 counter-1	Calb FLC	PfM18AAP inh-2	CTSL1 counter-2
N#C/C(=C(/O)CSc1ncn[nH]1)c1nc2ccccc2[nH]1	2	64*	2	11	9	3
N/C(=N\OC(=O)c1cccs1)c1cccc([N+](=O)[O-])c1	-2	-11	-2	-6	·	·
CC(OC(=O)CNS(=O)(=O)c1ccc(C#N)cc1)C(=O)Nc1ccc(Cl)cn1 (centres undefined)	-2	·	-54	-2	·	·
Cc1occc1C(=O)NNC1=CC(=O)CC(C)(C)C1	3	55*	0	-16	30*	4
Cc1cccnc1Nc1nc(-c2ccc(O)cc2O)cs1	2	32*	1	-9	5	4
CN(c1ccccc1)c1ccc(/C=N/NC(=O)CC#N)cc1	0	36*	9	?	-33	9
COc1cccc(C(=O)Nn2cnnc2)c1OC	-1	43*	3	-7	52*	-4
Cc1ccc(-n2c(COc3ccccc3)n[nH]c2=S)cc1	0	13	0	1	·	·
Cc1cccc(N=C(NO)c2nonc2N)c1	-1	33*	-1	-5	13	-2
O=C(NCc1cccnc1)c1ccc(-c2ccccc2[N+](=O)[O-])o1	1	3	3	-11	·	·
CCN(CC)C(=O)C1=C(C)N(Cc2ccc(OC)cc2)C(=O)C(CC(=O)NC2CCCCC2)C1 (centres undefined)	0	·	·	·	·	·
CCCNC(=O)c1ccc2c(=O)c(O)c(-c3ccc(C)cc3)[nH]c2c1	0	·	2	-5	·	·
Cc1csc2c(SCC(=O)NNS(=O)(=O)c3cccc(C(F)(F)F)c3)ncnc12	-5	36*	-4	-3	-38	-4
Cc1ccnc(NS(=O)(=O)c2ccc(NC(=O)CN3C(=O)c4ccccc4S3(=O)=O)cc2)n1	2	·	6	3	·	·
Nn1cnnc1N/N=C/c1ccc(F)cc1	4	42*	-4	6	-21	-2
CCCN(C(=O)CSc1nc2cc(S(=O)(=O)N(CC)CC)ccc2o1)C1CCS(=O)(=O)C1 (centres undefined)	0	·	4	6	·	·
O=C(O)c1ccccc1C(=O)Nn1cnnc1	-1	37*	1	-6	36*	-2
O=C(Nn1cnnc1)c1ccccc1Cl	3	55*	-3	3	40*	-1
CN1CCN(C(=S)NC(=O)c2ccc(S(=O)(=O)N3CCOCC3)cc2)CC1	-4	45*	-3	-3	15	2
Nc1nc(Sc2ccc(C(F)(F)F)cc2[N+](=O)[O-])n[nH]1	3	63*	-3	-4	56*	-6
Cc1ccc(O)c(NC(=O)/C=C/C(=O)O)c1	5	33*	-4	1	-22	4
COc1ccc(CNc2n[nH]c(NCc3ccc(OC)c(OC)c3)n2)cc1OC	1	47*	-2	-5	2	-5
COc1cccc2c(SCC(=O)N/N=C/c3ccc(O)c(O)c3)cc(C)nc12	4	66*	3	92*	63*	-2
Nc1ccccc1Nc1cc(-c2ccccc2)nn1-c1ccccc1	2	5	0	-3	·	·
Cc1ccc(NS(=O)(=O)c2cc(NC(=O)c3ccc4c(c3)NC(=O)CS4)ccc2C)c(C)c1	0	48*	0	2	-5	1
SMILES	Rin1 Abl inh	PfM18AAP inh-1	CTSL1 counter-1	Calb FLC	PfM18AAP inh-2	CTSL1 counter-2
CCOc1ccc(C(=O)NC(=S)NCc2cccnc2)cc1[N+](=O)[O-]	-1	-15	0	-10	·	·
CC(=O)N1c2ccc(S(=O)(=O)N3CCC(C(=O)NCc4ccc(Cl)cc4)CC3)cc2CC1C (centres undefined)	2	2	-2	4	·	·
CCn1c(C)nc2cc(C(=O)NNC(=S)Nc3ccc(C)cc3)ccc21	1	40*	4	2	-52	-1
COc1ccc(C(=O)NNC2=CC(=O)CC(C)(C)C2)cc1OC	-1	40*	2	-1	4	-4
Oc1ccc(-c2nccs2)cc1	-5	·	·	·	·	·
CN(C)c1ccc(CNC(=O)CCNS(=O)(=O)c2cc(Br)cnc2N)cc1	1	14	-2	-7	·	·
